Measured values published in PubChem BioAssay (NCI).
This is part of a sample that, as a whole, favours compounds with a hit. Of some 79,000 tested, about 15% had one in any assay. Calls of active or inactive are those of the source. No stated cut-off is given here; in the data, active means growth inhibition above about 70%; inactive means the rest.

What was measured:
[1] = NCI Yeast Anticancer Drug Screen. Data for the rad52 strain (AID 147);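 further: 0% = growth of vehicle-treated control cultures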; conditions: S. cerevisiae rad52 mutant growth inhibition, stronger effect = higher value
Method in brief: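 Screen used a yeast mutant impaired in DNA repair. After compound exposure, growth was measured. Values reflect inhibition compared with vehicle-treated cells.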

[2] = NCI Yeast Anticancer Drug Screen. Data for the wt1 strain (AID 149);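 further: 0% = growth of vehicle-treated wt1 cultures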; conditions: S. cerevisiae wt1 strain (SPY 50644) growth inhibition, stronger effect = higher value
Method in brief: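 Compounds are added to wt1 yeast cultures. Growth is then measured. Inhibition is expressed relative to vehicle-treated controls.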

[3] = NCI Yeast Anticancer Drug Screen. Data for the rad50EPP+ strain (AID 151);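 further: 0% = growth of vehicle-treated control cultures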; conditions: S. cerevisiae rad50 mutant strain, stronger effect = higher value
Method in brief: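 Exposing the rad50EPP+ strain to each compound, growth was compared with vehicle-only cultures to give inhibition.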

[4] = NCI Yeast Anticancer Drug Screen. Data for the mgt1 strain (AID 153); conditions: S. cerevisiae mgt1 mutant growth inhibition, stronger effect = higher value
Method in brief: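 Genetically defined yeast (mgt1) treated with compound; inhibition of growth expressed against vehicle-treated controls.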

[5] = NCI Yeast Anticancer Drug Screen. Data for the rad50 strain (AID 155);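 further: 0% = growth of vehicle-only cultures of the same strain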; conditions: S. cerevisiae rad50 strain growth inhibition, stronger effect = higher value
Method in brief: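 Inhibition values express reduced yeast growth in compound-treated cultures relative to vehicle-treated controls.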

[6] = NCI Yeast Anticancer Drug Screen. Data for the mec2-1 strain (AID 157); conditions: S. cerevisiae mec2-1 strain, stronger effect = higher value
Method in brief: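 Readout is yeast growth inhibition, normalised to vehicle-treated controls, in the mec2-1 strain exposed to compound.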

[7] = NCI Yeast Anticancer Drug Screen. Data for the rad14 strain (AID 159);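 further: 0% = growth of vehicle-treated control cultures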; conditions: S. cerevisiae rad14 strain growth inhibition, stronger effect = higher value
Method in brief: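 A mutant yeast strain defective in DNA damage repair is treated with compound; inhibition of its growth is scored against untreated, vehicle-exposed cultures.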

[8] = NCI Yeast Anticancer Drug Screen. Data for the sgs1 mgt1 strain (AID 161);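 further: 0% = growth of cultures given vehicle only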; conditions: S. cerevisiae sgs1 mgt1 strain, stronger effect = higher value
Method in brief: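 Compounds are added to genetically altered yeast, and growth is compared with cultures given vehicle alone to give percent inhibition.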

[9] = NCI Yeast Anticancer Drug Screen. Data for the CLN2oe strain (AID 163);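 further: 0% = growth of vehicle-only control cultures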; conditions: S. cerevisiae CLN2oe strain, stronger effect = higher value
Method in brief: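 Values reflect how much compound exposure reduced yeast growth, referenced to vehicle-exposed cells. Assay organism is a strain with a defined genetic change affecting cell-cycle control.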

[10] = NCI Yeast Anticancer Drug Screen. Data for the cln2 rad14 strain (AID 165);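 further: 0% = growth equal to vehicle treated cultures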; conditions: S. cerevisiae cln2 rad14 strain, stronger effect = higher value
Method in brief: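 Relative to vehicle controls, growth inhibition of compound-treated cln2 rad14 yeast was recorded.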

[11] = NCI Yeast Anticancer Drug Screen. Data for the bub3 strain (AID 167); conditions: S. cerevisiae bub3 mutant strain, stronger effect = higher value
Method in brief: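 Steps: expose the mutant yeast strain to compound; grow alongside vehicle-treated cultures; measure growth; express inhibition against the vehicle cultures.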

[12] = NCI Yeast Anticancer Drug Screen. Data for the wt2 strain (AID 169);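 further: 0% = growth of vehicle-treated yeast cultures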; conditions: S. cerevisiae wt2 strain growth inhibition, stronger effect = higher value
Method in brief: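 Values express reduction in yeast growth under compound treatment, referenced to vehicle-treated cells.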

[13] = NCI Yeast Anticancer Drug Screen. Data for the mlh1 strain (AID 171);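 further: 0% = growth of vehicle-treated control cultures of the same strain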; conditions: S. cerevisiae mlh1 strain growth inhibition, stronger effect = higher value
Method in brief: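 Steps: expose the defined-mutant yeast strain to compound; expose a parallel culture to vehicle; measure growth; express compound effect as inhibition relative to the vehicle culture.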

[14] = NCI Yeast Anticancer Drug Screen. Data for the sgs1 strain (AID 173);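 further: 0% = growth of vehicle-only control cultures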; conditions: S. cerevisiae sgs1 mutant, stronger effect = higher value
Method in brief: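 Treat defined-mutant yeast with compound; measure growth; calculate inhibition relative to vehicle-treated cells.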

[15] = NCI Yeast Anticancer Drug Screen. Data for the mlh1 rad18 strain (AID 175); conditions: S. cerevisiae mlh1 rad18 strain growth inhibition, stronger effect = higher value
Method in brief: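 Test agents were incubated with a yeast strain of defined genotype (DNA damage repair defect). Inhibition of growth was derived by comparison with vehicle-exposed cultures.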

[16] = NCI Yeast Anticancer Drug Screen. Data for the rad18 strain (AID 177); conditions: S. cerevisiae rad18 mutant growth inhibition, stronger effect = higher value
Method in brief: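 A genetically defined yeast mutant impaired in DNA damage repair was treated with test compounds, then its growth was measured against cultures receiving vehicle alone.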

[17] = at 5.0 µM (retest, dose inferred, filed as 0.5)
[18] = at 50.0 µM (retest, dose inferred, filed as 5.0)

Measured: growth inhibition

CCCCOP(=O)(CCCP(=O)(OCCCC)OCCCC)OCCCC
active: [1]; at 100.0 µM 97% | [2]; at 100.0 µM 94% | [5]; at 100.0 µM 97% | [6]; at 100.0 µM 95% | [7]; at 100.0 µM 90% | [9]; at 100.0 µM 81% | [11]; at 100.0 µM 79% | [12]; at 100.0 µM 96% | [13]; at 100.0 µM 91% | [14]; at 100.0 µM 93% | [16]; at 100.0 µM 95%
inactive: [1]; at 1.2 µM 0% | [1]; at 3.7 µM 0% | [1]; at 11.0 µM 3% | [1]; at 33.0 µM 4% | [2]; at 1.2 µM -3% | [2]; at 3.7 µM 0% | [2]; at 11.0 µM 0% | [2]; at 33.0 µM 5% | [3]; at 1.2 µM -4% | [3]; at 3.7 µM -4% | [3]; at 11.0 µM -3% | [3]; at 33.0 µM -3% | [3]; at 100.0 µM -2% | [4]; at 1.2 µM -3% | [4]; at 3.7 µM -3% | [4]; at 11.0 µM -1% | [4]; at 33.0 µM 10% | [4]; at 100.0 µM 42% | [5]; at 1.2 µM -1% | [5]; at 3.7 µM 1% | [5]; [17] 7% | [5]; at 11.0 µM 1% | [5]; at 33.0 µM 7% | [5]; [18] 66% | [5]; at 50.0 µM 2.05% | [6]; at 1.2 µM -6% | [6]; at 3.7 µM -3% | [6]; [17] -7% | [6]; at 11.0 µM 2% | [6]; at 33.0 µM 7% | [6]; [18] 48% | [6]; at 50.0 µM 49.5% | [7]; at 1.2 µM 0% | [7]; at 3.7 µM 3% | [7]; at 11.0 µM 9% | [7]; at 33.0 µM 20% | [8]; [17] 12% | [8]; [18] 50% | [8]; at 50.0 µM -2.15% | [9]; at 1.2 µM 1% | [9]; at 3.7 µM -3% | [9]; at 11.0 µM 7% | [9]; at 33.0 µM 29% | [10]; [17] 7% | [10]; [18] 38% | [10]; at 50.0 µM 1.1% | [11]; at 1.2 µM -5% | [11]; at 3.7 µM -3% | [11]; [17] 0% | [11]; at 11.0 µM -2% | [11]; at 33.0 µM 1% | [11]; [18] 4% | [11]; at 50.0 µM 19.2% | [12]; at 1.2 µM -2% | [12]; at 3.7 µM -5% | [12]; at 11.0 µM -4% | [12]; at 33.0 µM 0% | [13]; at 1.2 µM -5% | [13]; at 3.7 µM -2% | [13]; at 11.0 µM 1% | [13]; at 33.0 µM 8% | [14]; at 1.2 µM -3% | [14]; at 3.7 µM -1% | [14]; at 11.0 µM 0% | [14]; at 33.0 µM 5% | [15]; [17] -2% | [15]; [18] 17% | [15]; at 50.0 µM 42.2% | [16]; at 1.2 µM -7% | [16]; at 3.7 µM 0% | [16]; at 11.0 µM 5% | [16]; at 33.0 µM 8%
